Measurements from PubChem BioAssay (Tox21).
Values joined by “and” are separate entries in the source; they are usually repeats but may differ in a detail not shown here. Equal entries are not always repeated. Records with an inconclusive call do not appear. Active and inactive are the calls of the source. Unless noted, calls come from the whole dose curve; as a rule, active = well fitted curve in the direction sought with a large enough effect in the repeat runs; inconclusive = weak or mixed curves; inactive = no such curve, though single readings can be large; an effect the other way counts as inactive or inconclusive.

Tests used:
[1] = qHTS assay to identify small molecule agonists of the constitutive androstane receptor (CAR) signaling pathway - cell viability counter screen (AID 1224836); note: nearly all actives have a fitted effect of over 45% in size
Method in brief: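 HepG2-CYP2B6-hCAR, 2500 cells/well, 4 h pre-incubation; cpd 15 conc + PK11195 0.75 uM final; 23 h, 37 C/5% CO2; CellTiter-Fluor, fluorescence.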

[2] = qHTS assay to identify small molecule antagonists of the constitutive androstane receptor (CAR) signaling pathway - cell viability counter screen (AID 1224837); note: nearly all actives have a fitted effect of over 45% in size
Method in brief: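 CITCO at 50 nM final was added alongside compounds (15 concentrations) to double-stable hCAR/CYP2B6-2.2kb HepG2 cells. Following 23 hr at 37 C, cell viability was quantified by CellTiter-Fluor fluorescence intensity.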

[3] = molecular target: Nuclear receptor subfamily 1 group I member 3 (Homo sapiens) (UniProt Q14994); assay: qHTS assay to identify small molecule antagonists of the constitutive androstane receptor (CAR) signaling pathway (AID 1224838); note: nearly all actives have a fitted effect of over 40% in size
Method in brief: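 Inhibition of CITCO-driven (50 nM final) CYP2B6 reporter expression is measured in HepG2 cells stably carrying hCAR. Fifteen compound concentrations are applied for 24 h at 37 C, followed by luciferase luminescence.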

[4] = molecular target: Nuclear receptor subfamily 1 group I member 3 (Homo sapiens) (UniProt Q14994); assay: qHTS assay to identify small molecule agonists of the constitutive androstane receptor (CAR) signaling pathway (AID 1224839); note: nearly all actives have a fitted effect of over 15% in size; note: potency is the fitted concentration of half-maximal effect
Method in brief: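 HepG2-CYP2B6-hCAR cells, 2500/well, 4 h pre-incubation; compounds 15 conc.; PK11195 0.75 uM final; 24 h, 37 C/5% CO2; ONE-Glo luciferase read.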

[5] = qHTS assay to identify small molecule antagonists of the estrogen related receptor signaling pathway with the pleiotropic PPARgamma coactivator (PGC) from Tox21 10K library - cell viability counter screen (AID 1224840; active = well fitted cell-killing curve with a large enough effect in the repeat runs, not every such curve was filed as active; note: nearly all actives have a fitted effect of over 40% in size)
Method in brief: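 Readout: fluorescence intensity from CellTiter-Fluor after 30 min at 37 C/5% CO2. Preceded by 17.5 h treatment of PGC/ERR cells with DMSO-dissolved compounds, added 6 h post-seeding.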

[6] = qHTS assay to identify small molecule antagonists of the estrogen related receptor signaling pathway with the pleiotropic PPARgamma coactivator (PGC) from Tox21 10K library (AID 1224841; call rule not given here; note: actives are mostly falling curves and most rising ones were filed inactive; nearly all actives have a fitted effect of over 50% in size; note: potency is the fitted concentration of half-maximal effect)
Method in brief: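 One-Glo luminescence, measured after half an hour at room temperature, quantified reporter output of PGC/ERR cells. These had been plated at 2,000 per well, incubated 6 h, dosed with compounds in DMSO, then kept 18 h at 37 C.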

[7] = qHTS assay to identify small molecule agonists of the hypoxia (HIF-1) signaling pathway - cell viability counter screen (AID 1224844; calls by dose curve; note: nearly all actives have a fitted effect of over 50% in size; note: potency is the fitted concentration of half-maximal effect)
Method in brief: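 In this counter screen, HRE-bla ME-180 cell viability after 17 hrs of compound exposure at 37C was read by CellTiter-Glo luminescence, multiplexed with the beta-lactamase reporter measurement.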

[8] = qHTS assay to identify small molecule antagonists of the estrogen related receptor (ERR) signaling pathway from Tox21 library (AID 1224848); note: nearly all actives have a fitted effect of over 50% in size; note: potency is the fitted concentration of half-maximal effect
Method in brief: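 Luciferase luminescence (ONE-Glo, 30 min room temperature) was the read-out. Cells of the NTP-supplied ERR line, 2,000 per well, were given 6 h at 37 C before compound addition in DMSO and 18 h exposure at 37 C.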

[9] = qHTS assay to identify small molecule agonists of the estrogen related receptor (ERR) signaling pathway from Tox21 library (AID 1224849; calls by dose curve; note: nearly all actives have a fitted effect of over 15% in size); conditions: ERR reporter cell line, ONE-Glo luciferase, 18 h; at 92.4 µM (top of the series) unless noted
Method in brief: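 Luciferase activity in ERR pathway reporter cells served as the agonist readout; exposure lasted 18 h at 37 C, with ONE-Glo detection after 30 min at room temperature.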

[10] = qHTS RealTime-Glo MT Cell Viability Assay in HepG2 cells - 24 hour (AID 1224867); note: nearly all actives have a fitted effect of over 50% in size
Method in brief: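 HepG2 cells (600/well) were dispensed with RealTime-Glo reagents, incubated 5 h at 37 °C, then treated with compounds in DMSO for up to 40 h. Nonlytic NanoLuc luminescence reflecting viable cells was read at each stated time point.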

[11] = qHTS RealTime-Glo MT Cell Viability Assay in HepG2 cells - 40 hour (AID 1224870); note: nearly all actives have a fitted effect of over 50% in size
Method in brief: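 Real-time viability: cells seeded at 600 per well together with NanoLuc and cell-permeant prosubstrate, compounds added after 5 h incubation. Luminescence tracked at 0, 8, 16, 24, 32 and 40 h of exposure.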

[12] = molecular target: Luciferin 4-monooxygenase (Photinus pyralis) (UniProt P08659); assay: qHTS assay to identify small molecule inhibitors of firefly luciferase (AID 1224835); note: nearly all actives have a fitted effect of over 25% in size; note: potency is the fitted concentration of half-maximal effect
Method in brief: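 Inhibition of purified Photinus luciferase is measured by luminescence. Substrate levels (D-luciferin, ATP) sit at their KM values. Each compound is tested in a concentration series.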

[13] = qHTS assay to identify small molecule agonists of the estrogen related receptor signaling pathway with the pleiotropic PPARgamma coactivator (PGC) from Tox21 10K library (AID 1224842); note: nearly all actives have a fitted effect of over 15% in size
Method in brief: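 Luminescence from One-Glo (30 min, room temperature) measured after PGC/ERR cells had 18 h at 37 C with pinned compound (23 nL in DMSO). Cells had been seeded at 2,000 per well and pre-incubated 6 h.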

[14] = molecular target: Thyrotropin receptor (Homo sapiens) (UniProt P16473); assay: qHTS assay to identify small molecule agonists of the thyroid stimulating hormone receptor (TSHR) signaling pathway (AID 1224843; calls by dose curve; note: nearly all actives have a fitted effect of over 45% in size; note: potency is the fitted concentration of half-maximal effect)
Method in brief: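 Agonist activity read as cAMP rise via d2/cryptate HTRF competition, 1 h room-temperature detection, in HEK293 cells expressing TSHR. Fifteen-point titrations, each run in triplicate, with a 30 min room-temperature incubation beforehand.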

[15] = qHTS assay to identify small molecule agonists of H2AX - cell viability counter screen (AID 1224847; calls by dose curve; note: nearly all actives have a fitted effect of over 30% in size; note: potency is the fitted concentration of half-maximal effect)
Method in brief: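 Cells plated first: CHO-K1, 1000 per well in 10% FBS medium, incubated overnight at 37C. Then 15-point compound titration added (final DMSO 0.76%) for 3 hr. Finally CellTiter-Glo added and luminescence read.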

[16] = A CellTox Green Cytotoxicity Assay to monitor cytotoxicity in HEK293 cells - 0 hour (AID 1224869); note: nearly all actives have a fitted effect of over 50% in size; note: potency is the fitted concentration of half-maximal effect
Method in brief: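 Real-time, in one plate: 600 HEK293 cells/well with dead-cell DNA dye, pinned compound after 5 h, 37 C incubation over 40 h; viable cells give no appreciable fluorescence.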

[17] = qHTS assay to identify small molecule agonists of H2AX (AID 1224845; active = well fitted activation curve with a large enough effect in the signal ratio in the repeat runs, not every such curve was filed as active; the % refers to the signal ratio; note: potency is the fitted concentration of half-maximal effect)
Method in brief: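 Phospho-H2AX Ser139 measured by HTRF (ex 320 nm; em 665 and 620 nm) after 24 hr antibody incubation. Compounds, 15 concentrations, 0.76% DMSO, were applied to CHO-K1 cells for 3hr at 37C before lysis.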

[18] = qHTS assay to identify small molecule agonists of the hypoxia (HIF-1) signaling pathway (AID 1224846; active = well fitted activation curve with a large enough effect in the signal ratio in the repeat runs, not every such curve was filed as active; the % refers to the signal ratio)
Method in brief: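 ME-180 HRE-bla reporter cells; compounds in DMSO, 17 h at 37C; read-out beta-lactamase via CCF4-AM FRET.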

[19] = qHTS RealTime-Glo MT Cell Viability Assay in HEK293 cells - 32 hour (AID 1224868); note: nearly all actives have a fitted effect of over 50% in size; note: potency is the fitted concentration of half-maximal effect
Method in brief: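 HEK293 cells seeded with NanoLuc/prosubstrate reagent, rested 5 h at 37 C, then dosed and kept at 37 C up to 40 h. Nonlytic real-time luminescence from viable cells read at 0, 8, 16, 24, 32 and 40 h.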
% is set by controls: 0 for no effect and ±100 for the full control effect.

Sequence of Luciferin 4-monooxygenase (Photinus pyralis) (P08659 whole entry, looked up): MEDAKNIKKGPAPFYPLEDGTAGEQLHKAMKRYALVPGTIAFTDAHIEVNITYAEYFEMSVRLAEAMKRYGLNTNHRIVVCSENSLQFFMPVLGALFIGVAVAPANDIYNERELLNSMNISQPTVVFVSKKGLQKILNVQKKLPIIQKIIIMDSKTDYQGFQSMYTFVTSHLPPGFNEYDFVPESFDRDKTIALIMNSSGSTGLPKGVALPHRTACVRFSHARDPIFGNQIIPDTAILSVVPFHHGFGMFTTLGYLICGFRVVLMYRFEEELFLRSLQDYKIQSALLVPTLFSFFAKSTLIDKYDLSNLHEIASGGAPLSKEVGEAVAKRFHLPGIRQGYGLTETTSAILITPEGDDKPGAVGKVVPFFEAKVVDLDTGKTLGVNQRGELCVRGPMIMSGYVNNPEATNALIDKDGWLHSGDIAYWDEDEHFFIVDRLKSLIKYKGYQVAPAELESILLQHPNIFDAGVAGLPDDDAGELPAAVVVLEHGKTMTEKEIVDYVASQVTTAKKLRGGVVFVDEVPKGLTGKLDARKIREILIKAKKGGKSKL
Sequence of Nuclear receptor subfamily 1 group I member 3 (Homo sapiens) (Q14994 whole entry, looked up): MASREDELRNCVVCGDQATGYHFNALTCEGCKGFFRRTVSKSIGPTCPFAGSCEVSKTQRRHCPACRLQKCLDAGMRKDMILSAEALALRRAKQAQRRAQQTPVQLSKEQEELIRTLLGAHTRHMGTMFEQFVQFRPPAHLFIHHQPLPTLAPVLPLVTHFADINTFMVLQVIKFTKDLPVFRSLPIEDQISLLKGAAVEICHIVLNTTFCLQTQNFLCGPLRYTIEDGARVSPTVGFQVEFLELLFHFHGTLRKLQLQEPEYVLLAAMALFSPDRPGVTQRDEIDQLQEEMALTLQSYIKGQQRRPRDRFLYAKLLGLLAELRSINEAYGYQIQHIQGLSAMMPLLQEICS
Sequence of Thyrotropin receptor (Homo sapiens) (P16473 whole entry, looked up): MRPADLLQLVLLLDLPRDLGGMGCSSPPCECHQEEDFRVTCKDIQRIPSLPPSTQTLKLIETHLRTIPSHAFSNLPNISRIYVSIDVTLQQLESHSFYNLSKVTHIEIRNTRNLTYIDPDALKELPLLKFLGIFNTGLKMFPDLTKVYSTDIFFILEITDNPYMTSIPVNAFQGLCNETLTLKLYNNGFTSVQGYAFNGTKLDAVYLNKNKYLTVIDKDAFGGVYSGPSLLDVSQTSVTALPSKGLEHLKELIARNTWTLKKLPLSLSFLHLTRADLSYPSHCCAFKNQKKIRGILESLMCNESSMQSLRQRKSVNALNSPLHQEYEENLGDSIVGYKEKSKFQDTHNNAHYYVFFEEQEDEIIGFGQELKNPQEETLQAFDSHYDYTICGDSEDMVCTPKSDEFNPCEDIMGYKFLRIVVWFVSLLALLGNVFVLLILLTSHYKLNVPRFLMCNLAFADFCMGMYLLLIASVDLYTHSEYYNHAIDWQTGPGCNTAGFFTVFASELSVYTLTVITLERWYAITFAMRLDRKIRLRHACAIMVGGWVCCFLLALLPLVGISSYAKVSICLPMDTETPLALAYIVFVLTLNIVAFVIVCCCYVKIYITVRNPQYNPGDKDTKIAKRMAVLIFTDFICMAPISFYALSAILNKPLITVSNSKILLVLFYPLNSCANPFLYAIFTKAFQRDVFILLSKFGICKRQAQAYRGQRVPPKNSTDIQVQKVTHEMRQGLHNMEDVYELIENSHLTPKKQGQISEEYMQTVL

c1ccc(Nc2ccc(Nc3ccccc3)cc2)cc1
active: Potency [4] 24.2 µM
inactive: Potency [1] | Potency [2] | Potency [3] | Potency [5] | Potency [6] | Potency [7] | Potency [8] | activity change, positive = activation [9] -22.9% | Potency [10] | Potency [11]

CCCCCCC[CH2][Sn]([Cl])([Cl])[CH2]CCCCCCC
active: Potency [6] 27.3 µM | Potency [8] 61.1 µM
inactive: Potency [12] | Potency [1] | Potency [2] | Potency [3] | Potency [4] | Potency [13] | Potency [14] | Potency [15] | activity change, positive = activation [9] -59.9% | Potency [10] | Potency [16] | Potency [11]

O=S1(=O)OCC2C(CO1)C1(Cl)C(Cl)=C(Cl)C2(Cl)C1(Cl)Cl (stereo not drawn)
active: Potency [4] 17.2 µM | Potency [14] 17.2 µM | Potency [19] 21.9 µM
inactive: Potency [5] | Potency [17] | Potency [18] | Potency [15] | Potency [16] | Potency [11]

Oc1ccc2[nH]cc(CCCCN3CC=C(c4ccccc4)CC3)c2c1
inactive: Potency [1] | Potency [2] | Potency [13] | Potency [7] | Potency [18] | activity change, positive = activation [9] -32.1% [at 42.5 µM] | Potency [16] | Potency [11]
active: Potency [6] 5.96 µM | Potency [8] 29.8 µM

Clc1ccc(C(c2ccc(Cl)cc2)C(Cl)Cl)cc1
active: Potency [4] 49.3 µM and 21.7 µM | Potency [7] 49 µM | Potency [17] 89.8 µM | Potency [15] 80 µM | Potency [19] 49.8 µM and 43.6 µM
inactive: Potency [12] | Potency [1] | Potency [3] | Potency [5] | Potency [6] | Potency [13] | Potency [14] | activity change, positive = activation [9] -36.3% and -43.8% | Potency [10] | Potency [16]

Nc1nc(N)c(N)c(N)n1
active: Potency [16] 49.2 µM
inactive: Potency [12] | Potency [13] | Potency [14] | Potency [7] | Potency [18] | Potency [15] | Potency [8] | activity change, positive = activation [9] 0.198% | Potency [10] | Potency [19]

S=C=NCCc1ccccc1
inactive: Potency [3] | Potency [5] | Potency [14] | Potency [7] | Potency [15] | Potency [16]
active: Potency [12] 40 µM | Potency [4] 9.71 µM | Potency [19] 49.1 µM

CC(C)(C)c1ccc(OP(=O)(Oc2ccccc2)Oc2ccccc2)cc1
active: Potency [4] 48.9 µM | Potency [6] 7.74 µM | Potency [8] 61.5 µM
inactive: Potency [12] | Potency [2] | Potency [3] | Potency [5] | Potency [13] | Potency [7] | Potency [17] | Potency [18] | Potency [15] | activity change, positive = activation [9] -31.3% | Potency [10] | Potency [16] | Potency [11]

Oc1cc(Cl)c(Cl)c(Cl)c1Cl
active: Potency [6] 21.2 µM | Potency [15] 49.3 µM | Potency [8] 26.7 µM | Potency [19] 47.8 µM
inactive: Potency [13] | Potency [7] | Potency [17] | activity change, positive = activation [9] -60.7% | Potency [10] | Potency [16] | Potency [11]

NC1CCC(CC2CCC(N)CC2)CC1 (stereo not drawn)
inactive: Potency [12] | Potency [1] | Potency [2] | Potency [3] | Potency [4] | Potency [7] | Potency [17] | Potency [18] | Potency [15] | Potency [10] | Potency [16] | Potency [11]

CC(C)c1c(CN(C)C(C)Cc2ccccc2)n(C)n(-c2ccccc2)c1=O (stereo not drawn)
inactive: Potency [12] | Potency [2] | Potency [3] | Potency [5] | Potency [17] | Potency [18] | Potency [15] | Potency [10] | Potency [16] | Potency [11]
active: Potency [4] 13.3 µM

O=C(N[C@@H]1N=C(c2ccccc2F)c2cccc3c2N(CC3)C1=O)c1cc2ccccc2[nH]1
inactive: Potency [1] | Potency [2] | Potency [3] | Potency [5] | Potency [14] | Potency [7] | Potency [15]
active: Potency [12] 9.77 µM | Potency [4] 2.98 µM

COC(=O)c1cc(Oc2ccc(Cl)cc2Cl)ccc1[N+](=O)[O-]
inactive: Potency [12] | Potency [1] | Potency [3] | Potency [5] | Potency [7] | Potency [17] | Potency [18] | Potency [16] | Potency [11]

COP(=O)(OC)O/C(=C\Cl)c1cc(Cl)c(Cl)cc1Cl
active: Potency [6] 5.45 µM | Potency [8] 21.7 µM
inactive: Potency [1] | Potency [2] | Potency [13] | Potency [7] | Potency [17] | Potency [15] | activity change, positive = activation [9] -68.1% | Potency [19] | Potency [16]
